Inconclusive results are not listed. Calls of active or inactive are those of the source. The limit is not given here; nearly all actives have AC50 up to about 23 µM.

Broadly, the AC50 is the concentration at which the activity in the assay is half-maximal.

This assay is described as follows: viability loss in pontine glioma line – cell-based, SU-DIPG-XIII, MIPE5.0, CellTiter-Glo, qHTS, dose response (AID 1347064).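 As to AC50: cells exposed to compound for 48 hours before the viability read.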 The note with it: CellTiter-Glo ATP luminescence. On the technique in general: Cellular ATP, detected with luciferase, serves as a proxy for viable cell number.
`C[C@]12Cc3cn[nH]c3C[C@@H]1CC[C@@H]1[C@@H]2CC[C@@]2(C)[C@H]1CC[C@]2(C)O`: the compound was called inactive.
Turning to `CN1C(=O)[C@@H](NC(=O)[C@H](CCC(F)(F)F)[C@H](CCC(F)(F)F)C(N)=O)N=C(c2ccccc2)c2ccccc21`, the result was inactive.
With `CC[C@H]1/C=C\C=C/C[C@@H](C)[C@H](O)[C@@](C)(O)C(=O)[C@@H](C)[C@H](O)[C@@H](C)C(=O)[C@@H](C)[C@H](O)[C@@H](C)/C=C/C(=O)O[C@@H]2[C@H](C)[C@H](CC1)O[C@]1(CC[C@H](C)[C@H](C[C@@H](C)O)O1)[C@H]2C`, the concentration at half-maximal activity (AC50) was 7.42 µM (active).
With `Cc1ncc(OC[C@@]2(c3cccc(F)c3)C[C@H]2C(=O)Nc2ccc(F)cn2)c(C)n1`, the result was inactive.
Regarding `COc1cc(C)[nH]c(=O)c1CNC(=O)c1c(C)n([C@H](C)C2CCOCC2)c2ccccc12`, the compound was called inactive.
In the case of `CC1(C)CC[C@]2(NC(=O)C(C)(F)F)CC[C@]3(C)[C@H](C(=O)C=C4[C@@]5(C)C=C(C#N)C(=O)C(C)(C)[C@@H]5CC[C@]43C)[C@@H]2C1`, the AC50 is 10.5 µM (active).
For `CC(=O)OC[C@H]1O[C@@H]([S-])[C@H](OC(C)=O)[C@@H](OC(C)=O)[C@@H]1OC(C)=O.CC[PH+](CC)CC.[Au]`, the AC50 was 1.66 µM (active).
As to `O=S(=O)(F)Cc1ccccc1`, the result was inactive.
In the case of `C[C@@H]1CC[C@@]2(OC1)O[C@H]1C[C@H]3[C@@H]4CC=C5C[C@@H](O[C@@H]6O[C@H](CO)[C@@H](O[C@@H]7O[C@@H](C)[C@H](O)[C@@H](O)[C@H]7O)[C@H](O)[C@H]6O[C@@H]6O[C@@H](C)[C@H](O)[C@@H](O)[C@H]6O)CC[C@]5(C)[C@H]4CC[C@]3(C)[C@H]1[C@@H]2C`, the AC50 is 0.148 µM (active).

Source of the values: PubChem BioAssay.
